# High-throughput results (PubChem BioAssay)
# Luciferase inh: inhibitors of firefly (Photinus pyralis) luciferase. P08659. purified P. pyralis luciferase, luminescence, biochemical. Potency, µM (doses to about 115 µM), most hits filed as inhibitors. 2.5% of 76,000 active. AID 1347043; also: nearly all actives have a fitted effect of over 65% in size
# Target sequence (P08659 whole entry, looked up): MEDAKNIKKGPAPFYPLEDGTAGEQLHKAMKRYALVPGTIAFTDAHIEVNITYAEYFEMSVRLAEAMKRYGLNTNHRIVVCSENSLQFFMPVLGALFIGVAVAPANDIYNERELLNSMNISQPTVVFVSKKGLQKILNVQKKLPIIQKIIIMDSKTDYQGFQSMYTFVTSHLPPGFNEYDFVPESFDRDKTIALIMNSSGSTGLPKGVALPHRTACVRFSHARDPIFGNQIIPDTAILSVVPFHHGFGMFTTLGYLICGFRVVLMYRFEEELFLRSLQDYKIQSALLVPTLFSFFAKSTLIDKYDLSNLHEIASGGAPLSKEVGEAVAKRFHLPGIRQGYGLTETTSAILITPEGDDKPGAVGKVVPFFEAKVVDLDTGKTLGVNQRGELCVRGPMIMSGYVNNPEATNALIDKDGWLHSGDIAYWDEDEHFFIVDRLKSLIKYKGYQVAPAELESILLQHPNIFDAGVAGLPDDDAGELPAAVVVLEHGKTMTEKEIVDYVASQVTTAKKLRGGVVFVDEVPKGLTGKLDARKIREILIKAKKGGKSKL
#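 Luminescence read by CCD imager after adding enzyme (10nM final) to wells holding compound, titrated in qHTS. Substrates 10uM each D-luciferin and ATP; buffer 50mM Tris acetate pH 7.5, 10mM Mg acetate, Tween-20, BSA.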
# SNCA expr inh: inhibitors of alpha-synuclein (SNCA) gene expression; AID 1671194; HEK-293 SNCA-luciferase knock-in, luminescence, 24 h; 0.17% of 140,000 active; Potency, µM (top dose mostly 57.2 µM), for inactives: top-dose activity change, negative = inhibition, most hits filed as inhibitors;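 also: plate controls were DMSO cells for no effect and cell-free wells for full effect; nearly all actives have a fitted effect of over 45% in size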
# HEK293 viab: cell viability loss counter-screen; Potency, µM (top dose mostly 57.1 µM), for inactives: at the top dose activity change, negative = cytotoxicity, hits mostly cytotoxic; HEK-293-SNCA-luc viability, GF-AFC fluorescence, 24 h; 0.12% of 150,000 active;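 also: 0% = DMSO-treated cells and -100% = medium-only wells without cells; nearly all actives have a fitted effect of over 30% in size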
#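 Cytotoxicity counterscreen: after 24 h compound treatment of genome-edited SNCA-luciferase HEK-293 cells, live-cell protease substrate GF-AFC read by fluorescence after 30 min; activity scaled between DMSO (0%) and medium-only (-100%), curves Hill-fitted.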
# HEK cytotox: HEK 293 cell cytotoxicity; Potency, µM (series often up to 115 µM), inactives show at the highest dose activity change, negative = cytotoxicity, hits mostly inhibitors; HEK 293 viability, ATP luminescence (CellTiter-Glo), 48-72 h; 6.6% of 94,000 active; also: nearly all actives have a fitted effect of over 60% in size
#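 Luminescence from cellular ATP, measured with CellTiter-Glo, indicates HEK 293 viability. Cells plated at 250 cells/well are treated with compound for 48 or 72 hr at 37 degree Celsius before reagent addition.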
# NPR1 antag: human Npr1 receptor antagonism | AID 1347048 | P16066 | HEK293 hNpr1 GloSensor cGMP, ANP-stimulated luminescence | 1.6% of 76,000 active | Potency, µM (series often up to 46.3 µM), without a hit: top-dose activity change, negative = inhibition, usual class: inhibitors; calls by dose curve; also: nearly all actives have a fitted effect of over 60% in size
#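 Compound pre-incubated 30 min at room temperature on GloSensor-loaded HEK293 cells stably carrying hNpr1 and the pGS-40F cGMP biosensor. Stimulation uses hNppA at 0.1 nM final; luminescence is taken at baseline and 20 min post-agonist.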
# NIH3T3 tox: kills NIH 3T3 cells; NIH 3T3 viability, CellTiter-Glo ATP luminescence, 48-72 h; Potency, µM (top dose mostly 96.7 µM), for inactives: at the highest dose activity change, negative = cytotoxicity, usual class: inhibitors; 4.3% of 94,000 active; also: nearly all actives have a fitted effect of over 55% in size
#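 First NIH 3T3 cells are plated at 400 cells/well; next compound is pinned in; then plates incubate 48 or 72 hr at 37 °C; finally CellTiter-Glo is added and luminescence read after 10 min.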
# The depositor's hits bear a star; i = inactive; u = inconclusive; x = not tested or not shown; [ ] = another dose, or the depositor's remark. Rows were chosen to be rich in hits. Some 7.4% of all compounds tested hit in one or more screens of this group. Unless noted, calls follow the shape of the dose curve; as a rule, active = well fitted curve in the direction sought with a large enough effect; inconclusive = small, poorly fitted or top-dose-only effect, or another doubt; inactive = no such curve, though single readings can be large; an effect the other way counts as inactive or inconclusive. Unless noted, % is scaled to controls: 0 for no effect and ±100 for the full control effect; potency is read from the fitted curve at half-maximal effect.
SMILES,Luciferase inh,SNCA expr inh,HEK293 viab,HEK cytotox,NPR1 antag,NIH3T3 tox
COc1cccc(CNC(=O)C2CCCN(Cc3cccc(-c4ccccc4OC)c3)C2)c1 (stereo unspecified),x,-14.0%,-18.1%,u,x,u
Cc1ccc2nc(NC(=O)Cn3nc4c(cc3=O)CCCCC4)sc2c1,35.5µM*,14.8%,1.1%,u,2.1%,-17.2%
COc1ccc2cc(C3CN(CCC(=O)NC(C)(C)C)CCO3)ccc2c1 (stereo unspecified),u,120.3%,1.7%,44.7µM*,u,u
Cc1ccc(-c2cccc(CN3CCCC(N[S+](C)(=O)[O-])C3)c2)cc1Cl (stereo unspecified),x,u,-2.9%,22.4µM*,x,28.2µM*
C=C1C[C@@]2(O)O[C@@]3(C[C@H]2C(C)C)[C@@H](C)CC[C@@H]13,x,x,-8.0%,x,x,x
Cc1nc(-c2ccc(Cl)cc2)n(CC(=O)Nc2cccc(C(F)(F)F)c2)c(=O)c1CCO,i,u,-24.5%,39.8µM*,-1.0%,u
CNC(=O)C1CCN(Cc2ccccc2-c2ccccc2F)CC1,x,-15.9%[87.6 µM],4.4%[87.6 µM],-17.1%[172 µM],x,u
O=C(N[C@H]1CO[C@H]2[C@@H]1OC[C@@H]2Nc1nccc(-c2ccccc2)n1)N1CCOCC1,i,-1.1%[87.6 µM],-7.7%[87.6 µM],-8.3%[172 µM],5.3%[70.6 µM],-0.4%[174 µM]
Cc1nn(CCC#N)c(C)c1[C@@H]1C=C[C@@H](NC(=O)NCc2ccccc2)C1,i,-15.6%[87.6 µM],-0.4%[87.6 µM],-7.4%[172 µM],1.0%[70.6 µM],-26.8%[174 µM]
COc1ccc(C(=O)NCC2(COc3ccccc3)C[C@@H](O)[C@@H](O)C2)cc1 (stereo partly specified),i,-0.3%[87.6 µM],u,-13.6%[172 µM],-0.7%[70.6 µM],44.7µM*
NCc1ccccc1-c1ccccc1F,x,-12.5%[87.6 µM],-2.3%[87.6 µM],-20.3%[172 µM],x,-10.3%[138 µM]
CCCC(N[C@@H](C)C(=O)N1[C@H](C(=O)O)C[C@@H]2CCCC[C@@H]21)C(=O)OCC (stereo partly specified),x,x,23.4%,x,x,x
Cc1ccccc1CN1CCc2nc(C(=O)Nc3ccccc3)oc2CC1,u,-2.2%[87.6 µM],-9.5%[87.6 µM],39.8µM*,10µM*,u
Cn1ccnc1-c1cn(CC2(c3ccccc3F)CCCC2)nn1,i,-1.5%,-10.4%,u,-10.4%,u
CC(=O)Nc1ccc(CN(C)Cc2ccccc2C(F)(F)F)cc1,i,9.8%[87.6 µM],-13.0%[87.6 µM],89.1µM*,-3.7%[70.6 µM],u
O=C(Nc1ccccc1)N1CCCC(C(=O)N2CCC(c3ccccc3)CC2)C1 (stereo unspecified),x,-2.5%,-7.0%,u,x,u
COC(=O)c1ccccc1NC(=O)N1CCC[C@@H](O)[C@H](NC(=O)c2ccc(OCc3ccccc3)cc2)C1,i,0.7%,-6.3%,u,-13.5%,u
O=[S+]1([O-])NC2(CCN(Cc3cccc4ccccc34)CC2)CNc2ccccc21,i,-6.2%,0.3%,39.8µM*,-10.9%,u
O=C(c1nc2sccn2c1-c1cccnc1)N1CCOCC1,x,-0.2%[87.6 µM],-10.4%[87.6 µM],-18.6%[172 µM],x,-5.1%[138 µM]
CS(=O)(=O)c1ccc(CN2CCC[C@H]2c2nc(-c3ccnc(N4CCOCC4)c3)no2)cc1,i,25.3%,-9.5%,i,1.3%,-1.4%
CC1(COc2ccc3[nH]ccc3c2)COc2ccc(C(=O)NCc3ccco3)cc2N1 (stereo unspecified),i,-25.7%[87.6 µM],-4.5%[87.6 µM],100µM*,-14.8%[70.6 µM],u
COc1cccc(C(=O)N2CCC3(CC2)CCN(Cc2cccs2)c2ccccc2O3)c1,i,-11.6%,-13.2%,u,-5.3%,u
O=C(NCc1cccc(Cl)c1)c1ccc2nnc(-c3ccoc3)n2c1,x,26.1%,-2.9%,-28.6%,x,u
O=C(c1ccccc1)N1CCC2(CC1)Cc1ccccc1NC2=O,i,-29.5%[87.6 µM],-19.8%[87.6 µM],u,0.0%[70.6 µM],u
CCC/C=C/C(=O)O[C@H]1CC(C)(C)CC2[C@@]13[C@H](O)C[C@]1(C)[C@@]2(CCC2[C@@]4(C)CC[C@H](O[C@@H]5O[C@H](C(=O)O)[C@@H](O)[C@H](O[C@@H]6O[C@H](CO)[C@H](O)[C@H](O)[C@H]6O[C@@H]6O[C@@H](C)[C@H](O)[C@@H](O)[C@H]6O[C@@H]6OC[C@](O)(CO)[C@H]6O)[C@H]5O[C@@H]5O[C@H](CO)[C@H](O)[C@H](O)[C@H]5O)C(C)(C)C4CC[C@]21C)O[C@H]3O (stereo partly specified),x,x,-13.7%[12.5 µM],x,x,x
SMILES,Luciferase inh,SNCA expr inh,HEK293 viab,HEK cytotox,NPR1 antag,NIH3T3 tox
CC(C)CN1C(=O)CCc2cc(NC(=O)c3ccc4c(c3)OCO4)ccc21,u,-4.9%,-18.9%,39.8µM*,-13.4%,u
CN(Cc1cccc(N2CCN(C(=O)OC(C)(C)C)CC2)c1F)[S+](C)(=O)[O-],x,x,x,79.4µM*,x,u
Cc1nn(-c2ccccc2)c2c1C(C1CC1)N(C1CN(C(=O)c3ccc(F)cc3)C1)C2=O (stereo unspecified),x,x,x,44.7µM*,x,u
COC[C@H]1NC(=O)CC[C@H]1C(=O)N1CCN(c2ccccc2)CC1,x,15.1%,22.1%,0.0%,x,-15.5%
Cc1cccc(-c2noc([C@@H]3Cc4nc[nH]c4CN3C(=O)c3ccccc3C(=O)O)n2)c1,u,-7.6%[87.6 µM],-0.9%[87.6 µM],-14.8%[172 µM],3.8%[70.6 µM],-5.2%[174 µM]
COc1cccc(N2CCN(C(=O)c3noc(-c4ccc(C)cc4)n3)CC2)c1,20µM*,24.1%,0.9%,u,-7.7%,-19.9%
OCCN1CCN(c2ccc(-c3nc(-c4cccc(C(F)(F)F)c4)no3)cn2)CC1,28.2µM*,12.4%,-7.3%,u,u,25.1µM*
CCOc1ccc(-c2cc3c(=O)n(CCNC(=O)C4(c5ccccc5)CC4)ccn3n2)cc1,25.1µM*,-4.0%,6.6%,i,0.5%,i
O=C(c1ccccc1)N1CCCC(C(=O)N2CCCC(c3nc4ccncc4[nH]3)C2)C1 (stereo unspecified),x,29.3%,u,-17.2%,x,-21.3%
Cc1cc(OCC(=O)O)c(C)c2c1CC[C@@H]([C@H](C)C(=O)NCc1ccccc1)C2,i,12.0%[87.6 µM],0.1%[87.6 µM],i,2.8%[70.6 µM],79.4µM*
O=C(NCCc1ccc(Cl)cc1)c1ccc2nnc(-c3cc(F)ccc3F)n2c1,x,25.8%,0.4%,u,x,u
CC1(C)C(=O)N(CC2CCOCC2)[C@H]2CN(Cc3cccs3)C[C@@H]2[S+]1(=O)[O-],i,u,5.9%[87.6 µM],0.1%[172 µM],-2.6%[70.6 µM],79.4µM*
CN(C)CC(=O)N1CCC2(CC1)NCCc1c2[nH]c2ccccc12,i,16.5%,-0.1%[12.5 µM],u,5.5%,u
COc1ccc(-c2nc(-c3ccccc3)nc3c2CN(C(=O)C2CCCC2)CC3)cc1,i,13.1%,1.9%,35.5µM*,5.3%,u
O=C(C1CCCCC1)N1CCC2(CC1)CC(N(Cc1ccc(F)cc1)C1CC1)CCO2 (stereo unspecified),i,-10.8%,21.9%,44.7µM*,-20.7%,u
Cn1c(=O)cc(C(=O)NC2CCCc3c2[nH]c2ccc(Cl)cc32)c2ccccc21 (stereo unspecified),i,-11.0%,2.2%,31.6µM*,-0.3%,u
